# Measurements as given in the supplement of paper PMC10981050.
# Several values for one entry are separate records, joined by “and”; a condition that tells them apart may be missing. Identical values can stand only once. Counter-ions that a name gives are not always drawn.
# How the values were obtained:
# Assay in all cases: cell viability relative to vehicle control; higher = less cytotoxic
# Conditions in all cases: 10 µM
# K562 = system: K562
# Method in brief: (§1)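 Four leukaemia lines, as CRISPR-edited mutant clones and isogenic wild-type clones, were tested against Selleck bioactive, kinase and epigenetic probe libraries after removal of identity-inconsistent compounds. Cells were exposed to a single 10 µM dose for 48 h, and CellTiter-Glo luminescence was then read. Viability was calculated relative to the on-plate vehicle control.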
# MARIMO = system: MARIMO
# Method in brief: as §1
# MOLM14 = system: MOLM14
# Method in brief: as §1
# OCI-AML2 = system: OCI-AML2
# Method in brief: as §1
Structure (SMILES),cell viability (K562; SRSF2 genotype: SRSF2 P95H/wt),cell viability (K562; SRSF2 genotype: SRSF2 wt/wt) [%],cell viability (MARIMO; SRSF2 genotype: SRSF2 P95H/wt) [%],cell viability (MARIMO; SRSF2 genotype: SRSF2 wt/wt) [%],cell viability (MOLM14; SRSF2 genotype: SRSF2 P95H/wt) [%],cell viability (MOLM14; SRSF2 genotype: SRSF2 wt/wt) [%],cell viability (OCI-AML2; SRSF2 genotype: P95H/wt) [%],cell viability (OCI-AML2; SRSF2 genotype: wt/wt) [%]
CCC(C)C(=O)O[C@@H]1[C@@H](OC(C)=O)[C@]2(C)[C@H](C(C)=O)CC[C@@]23O[C@]32CC[C@H]3C[C@@H](O[C@H]4C[C@@H](OC)[C@H](O[C@@H]5O[C@H](C)[C@@H](O)[C@@H](OC)[C@H]5O)[C@@H](C)O4)CC[C@]3(C)[C@@H]12 (stereo partly specified) [Tenacissoside H],89.8% and 95.2%,97.7,96.9,93.2,94.6,93.4,98.9,96.7
O=C1C2CCN(CC2)C1(CO)CO,74.5% and 85.5%,73.3,83.6,73.8,34.1,41.8,56.2,47
COc1cc(C)[nH]c(=O)c1CNC(=O)c1c(C)n([C@H](C)C2CCN(CC(F)(F)F)CC2)c2ccccc12,103% and 99%,110,103,110,97.2,95.3,103,109
C=C1CC[C@H]2[C@@H](C=C(C)C(=O)[C@@]3(O)C[C@H](C)[C@H](O)[C@@H]3[C@H]1O)C2(C)C [Lathyrol],94.9% and 95.9%,96.9,92.5,102,97.1,96.8,105,99
Cc1cccc(C(C)c2c[nH]cn2)c1C (stereo unspecified) [Medetomidine HCl],97.2% and 99.8%,95.1,95.1,107,101,102,97,113
CC1=C2C(=O)[C@H]3[C@@H](CC=C4C[C@@H](O)CC[C@@]43C)[C@@H]2CC[C@]12O[C@@H]1C[C@H](C)CN[C@H]1[C@H]2C [Jervine],91.9% and 81.4%,85.2,89.1,98.5,91.4,101,92.7,92.4
O=C(NCC1CCOCC1)c1cnc(Nc2ccc(Cl)cc2Cl)nc1C(F)(F)F,95% and 97.7%,98,93.5,104,103,104,98.5,102
C[C@H]1CCCC(=O)CCC/C=C/c2cc(O)cc(O)c2C(=O)O1 [Zearalenone],101% and 93.8%,99.5,82.7,88.8,79.2,99,88.7,97.7
C=C[C@]12CN(C)[C@@H]3[C@H]4CO[C@H](C[C@H]41)[C@]1(C(=O)Nc4ccccc41)[C@@H]32 [Gelsemine],91.8% and 88.5%,87.9,87.9,97.5,96,90,90.1,90
CCC1=C[C@H]2CN3CCc4c([nH]c5ccccc45)[C@](C(=O)OC)(C2)[C@H]13 [Catharanthine],92.4% and 94%,95.2,81,86.6,87.8,95.5,92,96.2
N#CC=C1C=CC(O)C(O)C1OC1OC(CO)C(O)C(O)C1O (stereo unspecified) [Lithospermoside],89.9% and 83.2%,84.3,86.5,97.5,87.4,91.7,95,116
CC(=O)Nc1ccc(OC[C@](C)(O)C(=O)Nc2ccc([N+](=O)[O-])c(C(F)(F)F)c2)cc1 [Andarine (GTX-007)],103% and 99%,107,98.4,105,106,105,97.1,95.8
CCCCCCC[n+]1ccc(-c2cc[n+](CCCCCCC)cc2)cc1 [DHBP dibromide],51.7% and 49.9%,56.3,71,76.1,53.9,76.4,51.8,52.4
C#C[C@]1(O)C=C[C@H]2[C@@H]3CCC4=CC(=O)CC[C@@H]4[C@H]3CC[C@@]21CC [Gestodene],94.9% and 97.5%,95.4,90.9,97.2,94.2,97.1,99,94.8
O=C(O[C@H]1C[N+]2(CCCOc3ccccc3)CCC1CC2)C(O)(c1cccs1)c1cccs1 [Aclidinium Bromide],104% and 98.9%,101,108,111,103,106,106,106
COc1cc(-n2c(=S)[nH]c3ccccc3c2=O)c(Cl)cc1Cl [Mdivi-1],91.9% and 96.6%,94.2,90.7,95.2,91,102,109,116
O=c1ccc2cc3ccoc3c(O)c2o1 [Xanthotoxol],91.6% and 88.5%,87.1,84.3,95.3,92.8,92.2,96.5,93.3
O=S(=O)(CC1CS1)c1ccc(Oc2ccccc2)cc1 (stereo unspecified),88.7% and 98.8%,92.2,45.8,73.1,39.1,29.4,14.9,14.1
Fc1cc(F)c2c(c1)[C@H]1C=CC[C@H]1C(c1cccnc1)N2 (stereo partly specified) [Golgicide A],25.9% and 36.2%,32.3,14.1,27.5,46.3,68.2,12.2,22.5
O=c1ccc2cc(O[C@@H]3O[C@H](CO)[C@@H](O)[C@H](O)[C@H]3O)c(O)cc2o1 [Aesculin (Esculin)],104% and 98.9%,100,96.9,97.7,101,99.7,95.1,93.3
Cc1cccc(C)c1NC1=NCCCS1 [Xylazine HCl],101% and 85.1%,82.8,85.1,96.8,90.4,91.5,89.1,93.1

Structure (SMILES),cell viability (K562; SRSF2 genotype: SRSF2 P95H/wt),cell viability (K562; SRSF2 genotype: SRSF2 wt/wt) [%],cell viability (MARIMO; SRSF2 genotype: SRSF2 P95H/wt) [%],cell viability (MARIMO; SRSF2 genotype: SRSF2 wt/wt) [%],cell viability (MOLM14; SRSF2 genotype: SRSF2 P95H/wt) [%],cell viability (MOLM14; SRSF2 genotype: SRSF2 wt/wt) [%],cell viability (OCI-AML2; SRSF2 genotype: P95H/wt) [%],cell viability (OCI-AML2; SRSF2 genotype: wt/wt) [%]
CCN1CC2(OC(=O)c3ccccc3NC(C)=O)CCC(OC)C34C1C(CC23)C1(O)CC(OC)C2CC4C1(O)C2OC (stereo unspecified) [Lappaconite Hydrobromide],102% and 86.3%,88.2,86.7,96.2,89.6,96.4,97.3,87.2
Cc1sc2c(c1C)C(c1ccc(Cl)cc1)=NC(CC(N)=O)c1nnc(C)n1-2 (stereo unspecified),65.2% and 63.5%,69.8,30,36.7,20.1,20.3,15.3,29.4
C[C@H]1CCC/C=C/[C@@H]2C[C@H](O)C[C@H]2[C@H](O)/C=C/C(=O)O1 [Brefeldin A],19% and 24.5%,24.1,9.22,6.8,6.71,4.1,4.83,18.7
C=C[C@@]12CN(C)[C@H]3C[C@]14C(=Nc1ccccc14)[C@@H]1C[C@@H]2[C@@H]3CO1 [Koumine],99.2% and 99.1%,98.6,102,102,104,96.2,101,101
CC(=O)OC1CN2CCC1CC2 (stereo unspecified) [Aceclidine HCl],99.8% and 104%,100,104,112,104,106,102,105
Cn1c(COP(=O)(NCCBr)NCCBr)cnc1[N+](=O)[O-],102% and 109%,103,39.3,56,29.1,12.8,29.4,40.1
Cc1cccc(Cc2c[nH]cn2)c1C [Detomidine HCl],96.3% and 104%,96.5,103,95.3,105,106,110,93.1
C[N+]1(C)[C@@H]2C[C@@H](OC(=O)[C@H](CO)c3ccccc3)C[C@H]1[C@@H]1O[C@@H]12 [Methscopolamine (Pamine)],97.7% and 84.7%,82.5,79.5,87.8,82.4,84.1,83.2,84.8
CC(=O)O[C@H]1[C@H]2[C@@H](OC(=O)Cc3ccccc3)[C@@H](C)C[C@]2(OC(C)=O)C(=O)/C(C)=C/[C@@H]2[C@H](CC[C@@]13CO3)C2(C)C [Euphorbiasteroid],63.8% and 85.5%,84.1,111,27.6,46.1,30.6,27.2,22.4
O=C(O)CNC(=O)c1c(O)c2ccccc2n(Cc2ccccc2)c1=O,95.1% and 95.2%,101,94.3,100,99.8,101,103,96.5
CN(C)CCc1ccc(O)cc1 [Hordenine],104% and 106%,103,108,106,101,109,107,94.8
O=C(O[C@H]1C[C@H]2CC[C@@H](C1)[N+]21CCCC1)C(O)(c1ccccc1)c1ccccc1 [Trospium chloride (Sanctura)],98.8% and 100%,95.7,101,102,99.4,102,102,102
CN1c2ccccc2C(NCCCCCCC(=O)O)c2ccc(Cl)cc2S1(=O)=O (stereo unspecified) [Tianeptine sodium],99.4% and 97.1%,97.6,106,108,107,101,98.4,111
Cc1cccc([C@H](C)c2c[nH]cn2)c1C [Dexmedetomidine],97.4% and 102%,98.5,95.6,101,105,102,114,95.9
Cc1c(Cl)c(OCC(=O)N2CCN(C)CC2)nc2sc(C(=O)NC3CC3)c(N)c12,80.2% and 60.3%,66,40.5,30.8,81.9,51,27.8,33.5
C[C@H]1CC(=O)C[C@@H]2CC[C@H]3[C@@H]4CC[C@H](O)[C@@]4(C)CC[C@@H]3[C@]21C [Mesterolone],84.1% and 79.7%,83,71.6,82.2,79.9,84.7,75.6,80.7
NCCc1ccccc1 [2-Phenylethylamine hydrochloride],105% and 104%,104,103,105,104,106,112,117
"COc1ccc(/C=C/c2cc(OC)cc(OC)c2)cc1 [3,4',5-Trimethoxy-trans-stilbene]",26.9% and 46.4%,39.7,47.5,35.7,15.3,6.3,38.2,36.4
CNC(C)Cc1ccccc1OC (stereo unspecified) [Methoxyphenamine Hydrochloride],98% and 100%,106,100,104,106,102,107,101
COc1ccc(C(CN(C)C)C2(O)CCCCC2)cc1 (stereo unspecified) [Venlafaxine HCl],99.9%,98.7,95.8,99.7,96.9,98.6,99.8,107
CN1[C@@H]2CC[C@H]1C[C@@H](OC(=O)C(CO)c1ccccc1)C2 (stereo partly specified) [Atropine sulfate monohydrate],93.4% and 94.7%,100,104,112,100,105,100,99.6
